PubChem BioAssay (EPA / NIEHS)
Inconclusive results are not listed. Calls of active or inactive are those of the source. Rule for the calls, unless noted: active = hit-call score of the fitted dose curve at least 0.9, where 1 is the maximum; inactive = score below 0.9.

Key:
[1] = target: CCAAT/enhancer-binding protein beta (Homo sapiens) (UniProt P17676); test: ATG_C_EBP_CIS: Attagene CIS-FACTORIAL HepG2 Assay for human CCAAT/Enhancer Binding Protein (C/EBP) beta (AID 2282927); conditions: HepG2 Attagene cis-factorial transcription factor reporter; actives raise or lower the signal
Chain of CCAAT/enhancer-binding protein beta (Homo sapiens) (P17676 whole entry, looked up): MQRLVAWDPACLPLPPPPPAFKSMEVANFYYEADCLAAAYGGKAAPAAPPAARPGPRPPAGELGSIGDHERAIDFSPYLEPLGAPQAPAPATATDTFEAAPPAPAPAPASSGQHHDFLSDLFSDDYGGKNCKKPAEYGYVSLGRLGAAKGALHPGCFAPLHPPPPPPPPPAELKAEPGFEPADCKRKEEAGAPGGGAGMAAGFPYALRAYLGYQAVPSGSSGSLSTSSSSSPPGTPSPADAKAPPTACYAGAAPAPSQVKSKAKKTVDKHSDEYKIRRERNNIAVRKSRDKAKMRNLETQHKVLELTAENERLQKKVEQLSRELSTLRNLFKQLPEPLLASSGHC
Procedure, shortened: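 HepG2, transient MRTU transfection, 24 h treatment. RT-PCR plus CE fluorescence; DMSO negative control, bidirectional fit.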

[2] = ATG_CMV_CIS: Attagene CIS-FACTORIAL HepG2 Assay for human CMV (Internal Marker) (AID 2282928); conditions: HepG2 CMV promoter reporter, transcription factor profiling; actives raise or lower the signal;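 note: endpoint acts as a background internal control marker rather than a target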
Procedure, shortened: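 Bidirectional fits against DMSO are applied to reporter mRNA, read by RT-PCR with capillary electrophoresis, from HepG2 cells exposed 24 h. The endpoint serves as an internal CMV background marker within the cis-factorial reporter panel.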

[3] = target: Hypoxia-inducible factor 1-alpha (Homo sapiens) (UniProt Q16665); test: ATG_HIF1a_CIS: Attagene CIS-FACTORIAL HepG2 Assay for human Hypoxia Inducible Factor 1 (HIF1A) (AID 2282951); conditions: HepG2 Attagene cis-factorial HIF1a reporter transcription; actives raise or lower the signal
Chain of Hypoxia-inducible factor 1-alpha (Homo sapiens) (Q16665 whole entry, looked up): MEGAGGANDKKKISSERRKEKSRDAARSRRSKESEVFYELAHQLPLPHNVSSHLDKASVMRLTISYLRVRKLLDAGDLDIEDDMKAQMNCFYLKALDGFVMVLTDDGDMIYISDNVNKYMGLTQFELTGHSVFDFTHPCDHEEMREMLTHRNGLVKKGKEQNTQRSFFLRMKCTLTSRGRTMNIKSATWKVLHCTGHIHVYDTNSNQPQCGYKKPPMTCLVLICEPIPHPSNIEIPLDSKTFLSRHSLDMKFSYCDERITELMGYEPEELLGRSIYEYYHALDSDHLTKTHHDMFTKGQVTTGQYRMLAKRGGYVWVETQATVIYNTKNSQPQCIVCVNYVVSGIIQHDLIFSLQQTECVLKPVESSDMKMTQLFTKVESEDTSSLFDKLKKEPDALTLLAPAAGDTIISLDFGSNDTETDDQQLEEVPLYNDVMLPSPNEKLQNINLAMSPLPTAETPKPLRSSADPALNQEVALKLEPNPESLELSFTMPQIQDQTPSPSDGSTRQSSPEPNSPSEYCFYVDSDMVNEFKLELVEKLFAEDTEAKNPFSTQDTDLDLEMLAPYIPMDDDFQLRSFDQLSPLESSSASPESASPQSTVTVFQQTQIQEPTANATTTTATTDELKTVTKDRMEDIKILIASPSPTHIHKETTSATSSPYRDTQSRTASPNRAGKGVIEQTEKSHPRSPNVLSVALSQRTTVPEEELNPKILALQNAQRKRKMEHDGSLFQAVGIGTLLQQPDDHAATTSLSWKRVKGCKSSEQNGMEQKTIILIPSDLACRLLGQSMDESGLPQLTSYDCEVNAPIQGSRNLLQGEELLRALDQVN
Procedure, shortened: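 Activity is fitted in both directions relative to DMSO. Reporter transcripts are read by RT-PCR, fluorescent primer extension and capillary electrophoresis after 24 h chemical treatment. The cells are HepG2 carrying transiently transfected cis-element-driven reporter units responding to endogenous factors.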

[4] = target: Heat shock factor protein 1 (Homo sapiens) (UniProt Q00613); test: ATG_HSE_CIS: Attagene CIS-FACTORIAL HepG2 Assay for human Heat Shock Transcription Factor 1 (HSE) (AID 2282953); conditions: HepG2 HSE cis-reporter, Attagene RNA transcription; actives raise or lower the signal
Chain of Heat shock factor protein 1 (Homo sapiens) (Q00613 whole entry, looked up): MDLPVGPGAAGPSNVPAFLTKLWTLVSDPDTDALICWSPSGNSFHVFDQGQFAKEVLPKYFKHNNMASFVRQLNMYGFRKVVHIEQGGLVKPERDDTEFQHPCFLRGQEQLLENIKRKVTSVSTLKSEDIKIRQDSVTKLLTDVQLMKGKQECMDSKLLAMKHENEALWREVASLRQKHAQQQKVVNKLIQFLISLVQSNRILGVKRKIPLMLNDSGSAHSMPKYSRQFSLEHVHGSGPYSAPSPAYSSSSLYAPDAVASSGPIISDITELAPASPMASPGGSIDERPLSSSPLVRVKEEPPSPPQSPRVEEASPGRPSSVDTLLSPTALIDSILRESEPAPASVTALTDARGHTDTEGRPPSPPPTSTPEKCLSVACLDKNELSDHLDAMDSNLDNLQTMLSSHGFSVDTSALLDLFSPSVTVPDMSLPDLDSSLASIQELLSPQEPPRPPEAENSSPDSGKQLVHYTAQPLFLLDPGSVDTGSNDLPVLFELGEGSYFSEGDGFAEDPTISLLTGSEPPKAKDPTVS
Procedure, shortened: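 Endogenous transcription factor activity in transiently transfected HepG2, read as reporter mRNA by RT-PCR with fluorescent capillary electrophoresis after 24 h. Gain or loss of signal fitted versus DMSO baseline.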

[5] = ATG_RORE_CIS: Attagene CIS-FACTORIAL HepG2 Assay for human RAR-related Orphan Receptor Element (RORE) (AID 2282959); conditions: HepG2 Attagene cis-factorial RORE reporter, mRNA; actives raise or lower the signal
Procedure, shortened: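 RORE reporter transcripts reflecting endogenous factor activity were read after 24 h compound exposure of transfected HepG2 cells, using reverse transcription, PCR, fluorescent labelling and capillary electrophoresis sizing. Gain or loss fitted against DMSO.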

[6] = ATG_TA_CIS: Attagene CIS-FACTORIAL HepG2 Assay for human TA Basal Promoter (AID 2282964); conditions: HepG2 Attagene CIS-factorial TA basal promoter reporter; actives raise or lower the signal
Procedure, shortened: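 Background-control readout: TA basal promoter reporter mRNA, fitted in both directions relative to DMSO. Measured by RT-PCR and capillary electrophoresis 24 hours after treating HepG2 human liver cells transiently carrying multiplexed cis-regulated reporter constructs.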

[7] = ATG_TCF_b_cat_CIS: Attagene CIS-FACTORIAL HepG2 Assay for human T-Cell-Factor with beta-catenin (TCF/b-cat) (AID 2282965); conditions: HepG2 TCF/beta-catenin cis-reporter transcription, actives raise or lower the signal
Procedure, shortened: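 Cells of the HepG2 line carry transiently transfected reporter units whose promoters respond to endogenous factors. Twenty-four hours post-dosing, reporter mRNA induction is measured by fluorescent RT-PCR and capillary electrophoresis, with DMSO as baseline.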

[8] = ATG_TAL_CIS: Attagene CIS-FACTORIAL HepG2 Assay for human TAL Basal Promoter (AID 2282966); conditions: HepG2 Attagene cis-factorial TAL promoter reporter; actives raise or lower the signal;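 note: background control endpoint measuring basal TAL promoter reporter mRNA not a specific factor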
Procedure, shortened: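 Transiently transfected HepG2 (cis-regulated reporter units), 24 h treatment, mRNA read by fluorescent CE after RT-PCR; bidirectional fit, DMSO baseline.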

[9] = ATG_TGFb_CIS: Attagene CIS-FACTORIAL HepG2 Assay for human Transforming Growth Factor (TGF) (AID 2282967); conditions: HepG2 Attagene CIS TGFb reporter, mRNA transcription; actives raise or lower the signal
Procedure, shortened: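 Endogenous TGFB1-linked transcription factor activity read as reporter mRNA via RT-PCR and capillary electrophoresis, 24 h after dosing transiently transfected HepG2 cells. Gain or loss of signal fitted relative to DMSO.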

[10] = ATG_VDRE_CIS: Attagene CIS-FACTORIAL HepG2 Assay for human Vitamin D Receptor Element (VDRE) (AID 2282968); conditions: HepG2 VDRE cis-reporter transcription, actives raise or lower the signal
Procedure, shortened: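 Transient MRTU transfection of HepG2, 24 h compound exposure. Readout: reporter transcripts via RT-PCR and capillary electrophoresis, fluorescence. Bidirectional fit vs DMSO.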

[11] = ATG_M_32_TRANS: Attagene TRANS-FACTORIAL HepG2 Assay for M32 Transcription Factor (Internal Marker) (AID 2282984; active = hit-call score of the fitted dose curve at least 0.9, where 1 is the maximum;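 note: transcript level of a background control reporter unit measured by RT-PCR and capillary electrophoresis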); conditions: HepG2 Attagene TRANS M32 internal marker reporter
Procedure, shortened: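 Read-out: fluorescent reporter cDNA fragments resolved by capillary electrophoresis after RT-PCR of total RNA. Transfected HepG2 cells were exposed to chemical for 24 h. Activity scored in the positive direction relative to DMSO.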

[12] = target: Transcriptional activator Myb (Homo sapiens) (UniProt P10242); test: ATG_Myb_CIS: Attagene CIS-FACTORIAL HepG2 Assay for human Myeloblastosis (Myb) Proto-Oncogene Transcription Factor (AID 2282986); conditions: HepG2 Attagene CIS-FACTORIAL Myb reporter transcription; actives raise or lower the signal
Chain of Transcriptional activator Myb (Homo sapiens) (P10242 whole entry, looked up): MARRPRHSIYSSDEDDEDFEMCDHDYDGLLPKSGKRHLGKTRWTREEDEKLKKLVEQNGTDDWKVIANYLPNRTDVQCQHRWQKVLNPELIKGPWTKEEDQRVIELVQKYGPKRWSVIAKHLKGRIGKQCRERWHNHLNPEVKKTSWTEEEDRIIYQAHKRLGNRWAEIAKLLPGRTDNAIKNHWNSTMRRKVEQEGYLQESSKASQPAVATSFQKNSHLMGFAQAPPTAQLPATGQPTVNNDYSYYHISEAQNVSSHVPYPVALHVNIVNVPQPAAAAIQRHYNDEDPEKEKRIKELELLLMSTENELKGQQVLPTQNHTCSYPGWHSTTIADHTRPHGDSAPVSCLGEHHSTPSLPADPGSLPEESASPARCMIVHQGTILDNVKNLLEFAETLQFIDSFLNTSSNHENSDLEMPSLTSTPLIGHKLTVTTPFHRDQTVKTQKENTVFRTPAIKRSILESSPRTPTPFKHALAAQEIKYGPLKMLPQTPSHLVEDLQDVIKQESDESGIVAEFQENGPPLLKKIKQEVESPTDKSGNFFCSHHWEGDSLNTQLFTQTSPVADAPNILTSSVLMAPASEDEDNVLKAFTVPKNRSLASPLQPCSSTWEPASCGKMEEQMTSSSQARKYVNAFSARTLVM
Procedure, shortened: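 Reporter mRNA is quantified by RT-PCR and capillary electrophoresis 24 h after dosing HepG2 cells transfected with cis-regulated reporter units, which track endogenous transcription factor activity. Gain and loss of signal are fitted versus DMSO baseline.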

[13] = target: Myc proto-oncogene protein (Homo sapiens) (UniProt P01106); test: ATG_Myc_CIS: Attagene CIS-FACTORIAL HepG2 Assay for human Myelocytomatosis (Myc) Proto-Oncogene Transcription Factor (AID 2282990); conditions: HepG2, Attagene cis-reporter transcription factor activity; actives raise or lower the signal
Chain of Myc proto-oncogene protein (Homo sapiens) (P01106 whole entry, looked up, the tested form may be a part): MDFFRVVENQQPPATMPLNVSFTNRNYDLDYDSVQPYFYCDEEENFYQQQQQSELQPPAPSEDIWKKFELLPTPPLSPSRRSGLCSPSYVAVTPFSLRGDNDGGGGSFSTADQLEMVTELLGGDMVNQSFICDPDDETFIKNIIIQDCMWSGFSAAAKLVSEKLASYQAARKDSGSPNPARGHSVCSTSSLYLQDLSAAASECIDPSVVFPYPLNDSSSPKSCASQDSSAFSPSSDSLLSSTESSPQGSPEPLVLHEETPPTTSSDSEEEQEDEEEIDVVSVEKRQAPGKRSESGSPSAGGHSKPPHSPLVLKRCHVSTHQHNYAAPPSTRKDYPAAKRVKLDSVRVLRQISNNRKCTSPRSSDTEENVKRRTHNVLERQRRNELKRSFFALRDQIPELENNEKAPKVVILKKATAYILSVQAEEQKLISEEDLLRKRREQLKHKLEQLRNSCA
Procedure, shortened: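 Fluorescence intensity of reporter-specific cDNA fragments, separated by capillary electrophoresis, gives the signal. Transfected HepG2 cells carrying cis-promoter reporter constructs are incubated with compound for 24 h; DMSO serves as baseline.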

[14] = ATG_NF_kB_CIS: Attagene CIS-FACTORIAL HepG2 Assay for human Nuclear Factor Kappa B (NF-kB) (AID 2282991); conditions: HepG2 Attagene cis-factorial NF-kB reporter mRNA; actives raise or lower the signal
Procedure, shortened: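 Readout is reporter transcript level, gain or loss versus DMSO, measured 24 h post-dose via RT-PCR, fluorescent labelling and capillary electrophoresis. Human HepG2 liver cells carried transiently transfected CIS reporter constructs reflecting endogenous factors.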

[15] = ATG_NRF2_ARE_CIS: Attagene CIS-FACTORIAL HepG2 Assay for human Nuclear Factor Erythroid 2 Related Factor 2 (NFR2) response to Antioxidant Response Elements (ARE) (AID 2282992); conditions: HepG2 Attagene ARE/NRF2 reporter, transcription factor activity; actives raise or lower the signal
Procedure, shortened: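 Endogenous transcription factor activity read out as reporter transcript levels (RT-PCR plus capillary electrophoresis, fluorescence) in transiently transfected HepG2 cells. Measured at 24 h after dosing; gain or loss of signal fitted versus DMSO.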

[16] = ATG_Oct_MLP_CIS: Attagene CIS-FACTORIAL HepG2 Assay for human Octamer-Binding Transcription Factor (Oct) (AID 2282993); conditions: HepG2 Attagene cis-factorial Oct reporter, mRNA; actives raise or lower the signal
Procedure, shortened: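 Readout is reporter transcript level from RT-PCR with fluorescent primer extension and capillary electrophoresis, fitted in both directions against DMSO. Transfected HepG2 reporter units report endogenous factor activity after 24 h dosing.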

[17] = target: Cellular tumor antigen p53 (Homo sapiens) (UniProt P04637); test: ATG_p53_CIS: Attagene CIS-FACTORIAL HepG2 Assay for human p53 Transcription Factor (AID 2282994); conditions: HepG2 p53 cis-element reporter, Attagene mRNA; actives raise or lower the signal
Chain of Cellular tumor antigen p53 (Homo sapiens) (P04637 whole entry, looked up): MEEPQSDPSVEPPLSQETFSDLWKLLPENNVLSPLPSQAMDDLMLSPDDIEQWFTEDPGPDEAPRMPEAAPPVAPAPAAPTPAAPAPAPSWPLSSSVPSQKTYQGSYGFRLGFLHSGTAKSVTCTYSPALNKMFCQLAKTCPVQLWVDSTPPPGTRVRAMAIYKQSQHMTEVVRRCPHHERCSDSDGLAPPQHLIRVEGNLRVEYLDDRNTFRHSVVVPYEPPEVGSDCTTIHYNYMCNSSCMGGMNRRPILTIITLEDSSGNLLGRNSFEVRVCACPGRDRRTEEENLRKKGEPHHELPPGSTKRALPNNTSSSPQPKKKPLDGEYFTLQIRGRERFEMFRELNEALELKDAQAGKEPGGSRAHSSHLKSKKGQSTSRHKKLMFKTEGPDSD
Procedure, shortened: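 Endogenous p53 activity read in transiently transfected HepG2 from a cis-element-driven reporter transcript after 24 h exposure. RNA reverse-transcribed, PCR-amplified, fluorescently labelled and sized by capillary electrophoresis; gain or loss fitted against DMSO baseline.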

[18] = ATG_XTT_Cytotoxicity: Cytotoxicity Assessment in the Attagene TRANS-FACTORIAL HepG2 Assay (AID 2283584; active = hit-call score of the fitted dose curve at least 0.9, where 1 is the maximum;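 for AC50: cells exposed to compound for 24 h before reading; active means loss of viability signal versus DMSO baseline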)
Procedure, shortened: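 HepG2 human liver cells, transiently transfected with multiple GAL4-UAS reporter units, were dosed and read at 24 h by XTT as cell number. Loss of signal was fitted relative to DMSO negative control baseline.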

[19] = target: Hepatocyte nuclear factor 6 (Homo sapiens) (UniProt Q9UBC0); test: ATG_HNF6_CIS: Attagene CIS-FACTORIAL HepG2 Assay for human Hepatocyte Nuclear Factor 6 (HNF6) (AID 2282952); conditions: HepG2 Attagene cis-factorial HNF6 reporter transcription; actives raise or lower the signal
Chain of Hepatocyte nuclear factor 6 (Homo sapiens) (Q9UBC0 whole entry, looked up): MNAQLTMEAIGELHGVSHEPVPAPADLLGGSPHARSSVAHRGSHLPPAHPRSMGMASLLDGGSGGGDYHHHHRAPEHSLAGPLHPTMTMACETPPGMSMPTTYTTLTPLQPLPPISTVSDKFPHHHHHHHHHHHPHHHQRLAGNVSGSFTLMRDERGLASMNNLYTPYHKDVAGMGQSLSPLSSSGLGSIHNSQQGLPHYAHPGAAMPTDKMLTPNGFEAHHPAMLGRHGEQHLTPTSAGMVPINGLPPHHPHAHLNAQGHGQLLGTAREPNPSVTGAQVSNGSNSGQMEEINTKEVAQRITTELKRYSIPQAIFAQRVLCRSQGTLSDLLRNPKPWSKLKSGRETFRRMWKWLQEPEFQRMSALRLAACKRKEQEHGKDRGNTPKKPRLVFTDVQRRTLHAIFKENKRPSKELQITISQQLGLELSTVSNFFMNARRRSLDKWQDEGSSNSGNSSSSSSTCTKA
Procedure, shortened: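 Activity values derive from bidirectional fitting against DMSO of reporter mRNA levels, measured by capillary electrophoresis of labelled RT-PCR products from HepG2 cells exposed 24 h.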

[20] = target: Aryl hydrocarbon receptor (Homo sapiens) (UniProt P35869); test: ATG_Ahr_CIS: Attagene CIS-FACTORIAL HepG2 Assay for human Aryl Hydrocarbon Receptor (Ahr) (AID 2282930); conditions: HepG2 AhR cis-factorial reporter transcription; actives raise or lower the signal
Chain of Aryl hydrocarbon receptor (Homo sapiens) (P35869 whole entry, looked up): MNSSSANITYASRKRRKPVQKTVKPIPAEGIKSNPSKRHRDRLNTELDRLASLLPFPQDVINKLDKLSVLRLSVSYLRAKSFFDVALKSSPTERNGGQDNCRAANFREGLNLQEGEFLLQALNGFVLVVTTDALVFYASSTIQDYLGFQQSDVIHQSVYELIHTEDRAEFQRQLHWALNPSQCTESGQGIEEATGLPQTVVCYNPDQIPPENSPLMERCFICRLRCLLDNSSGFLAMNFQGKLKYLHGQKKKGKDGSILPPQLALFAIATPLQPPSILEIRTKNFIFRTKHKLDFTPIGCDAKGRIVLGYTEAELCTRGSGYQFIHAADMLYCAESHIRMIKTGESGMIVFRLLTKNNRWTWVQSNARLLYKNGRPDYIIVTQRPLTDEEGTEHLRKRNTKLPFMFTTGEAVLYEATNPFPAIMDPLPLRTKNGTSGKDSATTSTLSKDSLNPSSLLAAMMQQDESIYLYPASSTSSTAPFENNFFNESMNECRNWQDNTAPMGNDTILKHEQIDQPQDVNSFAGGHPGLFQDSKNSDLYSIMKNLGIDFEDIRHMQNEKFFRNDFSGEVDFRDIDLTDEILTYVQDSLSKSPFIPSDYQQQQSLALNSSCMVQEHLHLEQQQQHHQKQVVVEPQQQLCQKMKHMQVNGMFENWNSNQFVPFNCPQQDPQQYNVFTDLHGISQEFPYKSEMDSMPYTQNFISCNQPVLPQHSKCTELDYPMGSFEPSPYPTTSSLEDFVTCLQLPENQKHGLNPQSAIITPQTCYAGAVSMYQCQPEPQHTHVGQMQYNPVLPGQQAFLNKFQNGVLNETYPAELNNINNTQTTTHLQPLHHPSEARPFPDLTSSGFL
Procedure, shortened: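 Endogenous factor activity is tracked through cis-promoter reporter units transfected into HepG2 cells. Transcript levels at 24 h are read by fluorescent RT-PCR and capillary electrophoresis, with activity in either direction scored relative to DMSO.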

Measured: AC50

O=[N+]([O-])C=Cc1ccccc1
active: [4] 11.4 µM | [7] 18.9 µM | [10] 10.7 µM | [12] 22.9 µM | [14] 34.7 µM | [16] 18.5 µM | [17] 20.2 µM | [18] 75.7 µM
not listed: [19] | [20]
inactive: all other assays above

O=C1C(Cl)=C(Cl)C(=O)C(Cl)=C1Cl
active: [3] 100 µM | [4] 89.5 µM | [9] 26.6 µM | [14] 34.6 µM | [15] 48.7 µM
not listed: [20]
inactive: all other assays above

CCCCCCCCCCCC#N
active: [14] 131 µM | [15] 73.4 µM | [16] 141 µM
not listed: [2]
inactive: all other assays above

CN1C(=O)CCS(=O)(=O)C1c1ccc(Cl)cc1 (centres undefined)
not listed: [2] | [3] | [8] | [17]
inactive: all other assays above

CCCCNP(N)(N)=S
not listed: [5] | [18] | [20]
inactive: all other assays above

O=C(CCN1CC1)OCC(CO)(COC(=O)CCN1CC1)COC(=O)CCN1CC1
not listed: [2] | [8] | [10] | [11] | [19]
inactive: all other assays above

ClCCCCCCCl
not listed: [2] | [17]
inactive: all other assays above

CCC(C)(C)O
not listed: [2] | [14] | [17] | [19]
inactive: all other assays above

CC=Cc1ccc2c(c1)OCO2
active: [7] 80.8 µM | [9] 0.0749 µM
not listed: [20]
inactive: all other assays above

CCCCOP(=O)(O)OCCCC
not listed: [2] | [10] | [17] | [18] | [20]
inactive: all other assays above

NNc1ccccc1
active: [15] 47.1 µM
not listed: [2] | [8] | [10] | [17] | [20]
inactive: all other assays above

CC(Cc1ccc(C(C)(C)C)cc1)CN1C[C@@H](C)O[C@@H](C)C1 (some centres undefined)
active: [20] 33.4 µM | [14] 21 µM | [15] 35.9 µM
not listed: [2] | [8] | [10]
inactive: all other assays above

C=C(Cl)Cl
not listed: [10] | [11] | [14] | [20]
inactive: all other assays above

N#CCNCC#N
not listed: [2]
inactive: all other assays above

Nc1cc(Cl)cc(Cl)c1
active: [7] 79 µM
not listed: [2] | [8]
inactive: all other assays above

CC(C)(Cl)Cl
not listed: [2] | [5] | [8]
inactive: all other assays above
